Of roughly 8,800 targets only a part is listed; those with a hit were picked by preference. About 0.5% of all pairs of compound and target were hits. Unmarked numbers belong to inactive results.
Columns and labels:
Test in all cases: log2 fold change, soluble protein after heating vs DMSO (PISA); higher = thermal stabilisation; K562 lysate, 10 uM; active = over 0.2 and 3.5 SD of the protein, either way, in both replicates (recomputed)
alvocidib = compound: CN1CC[C@H](c2c(O)cc(O)c3c(=O)cc(-c4ccccc4Cl)oc23)[C@H](O)C1 [alvocidib]
How it was run: (§1)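 Log-two fold change in thermal stability relative to solvent controls is reported from duplicates. For each sample, crude K562 extract from dounce-homogenised pellets in PBS pH 7.4 with 1 mM MgCl2, at 1 mg/mL protein, was treated with 10 μM compound for 30 min. Aliquots heated for 3 min across 48°C-58°C were pooled, brought to 0.5% NP-40 at 4°C and cleared at 21,000xg for 90 min. The supernatant was quantified by TMTpro 16plex LC-MS/MS with channel sums equalised.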

Tubastatin A = compound: CN1CCc2c(c3ccccc3n2Cc2ccc(C(=O)NO)cc2)C1 [Tubastatin A]
How it was run: as §1

[1] = compound: CNC(=O)C1=CC=CC=C1NC2=NC(=NC=C2Cl)NC3=C(C=C(C=C3)N4CCOCC4)OC
How it was run: as §1

defactinib = compound: CNC(=O)c1ccc(Nc2ncc(C(F)(F)F)c(NCc3nccnc3N(C)S(C)(=O)=O)n2)cc1 [defactinib]
How it was run: as §1

encorafenib = compound: COC(=O)N[C@@H](C)CNc1nccc(-c2cn(C(C)C)nc2-c2cc(Cl)cc(NS(C)(=O)=O)c2F)n1 [encorafenib]
How it was run: as §1

[2] = compound: COC(=O)[C@H](CCSC)NC(=O)C1=C(C=C(C=C1)NC[C@H](CS)N)C2=CC=CC=C2
How it was run: as §1

[3] = compound: COc1cc2nc(-c3cc(F)ccc3O)nc(N[C@@H]3CNC[C@H]3C(C)(C)O)c2cc1OC
How it was run: as §1

[4] = compound: CNc1nc(-c2ccc3c(N)n[nH]c3c2)cc(N2C[C@@H](C(=O)NC3CCCCC3)CC[C@H]2C)n1
How it was run: as §1

alisertib = compound: COc1cc(Nc2ncc3c(n2)-c2ccc(Cl)cc2C(c2c(F)cccc2OC)=NC3)ccc1C(=O)O [alisertib]
How it was run: as §1

gefitinib = compound: COc1cc2ncnc(Nc3ccc(F)c(Cl)c3)c2cc1OCCCN1CCOCC1 [gefitinib]
How it was run: as §1

Chain of UniProt Q15003 (Q15003 whole entry, looked up): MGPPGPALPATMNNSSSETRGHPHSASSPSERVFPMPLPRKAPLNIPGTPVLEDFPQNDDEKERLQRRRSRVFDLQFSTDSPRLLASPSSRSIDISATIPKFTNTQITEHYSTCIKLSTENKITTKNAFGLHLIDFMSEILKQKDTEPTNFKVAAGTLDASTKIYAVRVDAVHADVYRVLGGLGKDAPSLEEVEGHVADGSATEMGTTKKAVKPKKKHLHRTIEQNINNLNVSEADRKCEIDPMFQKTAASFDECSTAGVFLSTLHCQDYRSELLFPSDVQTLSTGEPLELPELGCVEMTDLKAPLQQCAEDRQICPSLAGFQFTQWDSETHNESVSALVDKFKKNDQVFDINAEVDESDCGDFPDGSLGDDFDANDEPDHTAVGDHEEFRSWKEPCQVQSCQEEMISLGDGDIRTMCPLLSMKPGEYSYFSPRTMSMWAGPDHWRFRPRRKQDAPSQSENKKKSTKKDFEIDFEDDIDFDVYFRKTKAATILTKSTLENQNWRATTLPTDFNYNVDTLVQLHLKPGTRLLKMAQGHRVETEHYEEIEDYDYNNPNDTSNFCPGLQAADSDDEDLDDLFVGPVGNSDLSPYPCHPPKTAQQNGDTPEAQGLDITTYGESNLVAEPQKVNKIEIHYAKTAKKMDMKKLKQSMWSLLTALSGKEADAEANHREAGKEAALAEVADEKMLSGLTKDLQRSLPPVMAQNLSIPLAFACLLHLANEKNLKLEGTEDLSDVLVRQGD
Chain of UniProt P49116 (P49116 whole entry, looked up): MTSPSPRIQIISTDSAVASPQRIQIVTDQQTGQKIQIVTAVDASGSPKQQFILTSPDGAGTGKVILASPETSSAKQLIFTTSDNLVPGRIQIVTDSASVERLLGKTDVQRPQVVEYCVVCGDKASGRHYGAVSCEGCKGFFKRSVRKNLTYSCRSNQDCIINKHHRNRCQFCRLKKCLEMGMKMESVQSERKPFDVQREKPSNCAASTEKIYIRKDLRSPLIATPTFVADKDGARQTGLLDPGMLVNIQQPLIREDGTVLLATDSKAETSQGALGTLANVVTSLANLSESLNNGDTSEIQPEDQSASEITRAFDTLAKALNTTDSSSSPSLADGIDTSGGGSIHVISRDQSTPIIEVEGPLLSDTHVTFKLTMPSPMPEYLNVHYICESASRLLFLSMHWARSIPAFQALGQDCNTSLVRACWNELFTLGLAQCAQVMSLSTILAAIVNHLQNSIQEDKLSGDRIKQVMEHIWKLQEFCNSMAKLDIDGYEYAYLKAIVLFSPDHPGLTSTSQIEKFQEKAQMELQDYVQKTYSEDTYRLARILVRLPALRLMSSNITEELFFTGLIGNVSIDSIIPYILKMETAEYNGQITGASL
Chain of UniProt B2RTY4 (B2RTY4 whole entry, looked up): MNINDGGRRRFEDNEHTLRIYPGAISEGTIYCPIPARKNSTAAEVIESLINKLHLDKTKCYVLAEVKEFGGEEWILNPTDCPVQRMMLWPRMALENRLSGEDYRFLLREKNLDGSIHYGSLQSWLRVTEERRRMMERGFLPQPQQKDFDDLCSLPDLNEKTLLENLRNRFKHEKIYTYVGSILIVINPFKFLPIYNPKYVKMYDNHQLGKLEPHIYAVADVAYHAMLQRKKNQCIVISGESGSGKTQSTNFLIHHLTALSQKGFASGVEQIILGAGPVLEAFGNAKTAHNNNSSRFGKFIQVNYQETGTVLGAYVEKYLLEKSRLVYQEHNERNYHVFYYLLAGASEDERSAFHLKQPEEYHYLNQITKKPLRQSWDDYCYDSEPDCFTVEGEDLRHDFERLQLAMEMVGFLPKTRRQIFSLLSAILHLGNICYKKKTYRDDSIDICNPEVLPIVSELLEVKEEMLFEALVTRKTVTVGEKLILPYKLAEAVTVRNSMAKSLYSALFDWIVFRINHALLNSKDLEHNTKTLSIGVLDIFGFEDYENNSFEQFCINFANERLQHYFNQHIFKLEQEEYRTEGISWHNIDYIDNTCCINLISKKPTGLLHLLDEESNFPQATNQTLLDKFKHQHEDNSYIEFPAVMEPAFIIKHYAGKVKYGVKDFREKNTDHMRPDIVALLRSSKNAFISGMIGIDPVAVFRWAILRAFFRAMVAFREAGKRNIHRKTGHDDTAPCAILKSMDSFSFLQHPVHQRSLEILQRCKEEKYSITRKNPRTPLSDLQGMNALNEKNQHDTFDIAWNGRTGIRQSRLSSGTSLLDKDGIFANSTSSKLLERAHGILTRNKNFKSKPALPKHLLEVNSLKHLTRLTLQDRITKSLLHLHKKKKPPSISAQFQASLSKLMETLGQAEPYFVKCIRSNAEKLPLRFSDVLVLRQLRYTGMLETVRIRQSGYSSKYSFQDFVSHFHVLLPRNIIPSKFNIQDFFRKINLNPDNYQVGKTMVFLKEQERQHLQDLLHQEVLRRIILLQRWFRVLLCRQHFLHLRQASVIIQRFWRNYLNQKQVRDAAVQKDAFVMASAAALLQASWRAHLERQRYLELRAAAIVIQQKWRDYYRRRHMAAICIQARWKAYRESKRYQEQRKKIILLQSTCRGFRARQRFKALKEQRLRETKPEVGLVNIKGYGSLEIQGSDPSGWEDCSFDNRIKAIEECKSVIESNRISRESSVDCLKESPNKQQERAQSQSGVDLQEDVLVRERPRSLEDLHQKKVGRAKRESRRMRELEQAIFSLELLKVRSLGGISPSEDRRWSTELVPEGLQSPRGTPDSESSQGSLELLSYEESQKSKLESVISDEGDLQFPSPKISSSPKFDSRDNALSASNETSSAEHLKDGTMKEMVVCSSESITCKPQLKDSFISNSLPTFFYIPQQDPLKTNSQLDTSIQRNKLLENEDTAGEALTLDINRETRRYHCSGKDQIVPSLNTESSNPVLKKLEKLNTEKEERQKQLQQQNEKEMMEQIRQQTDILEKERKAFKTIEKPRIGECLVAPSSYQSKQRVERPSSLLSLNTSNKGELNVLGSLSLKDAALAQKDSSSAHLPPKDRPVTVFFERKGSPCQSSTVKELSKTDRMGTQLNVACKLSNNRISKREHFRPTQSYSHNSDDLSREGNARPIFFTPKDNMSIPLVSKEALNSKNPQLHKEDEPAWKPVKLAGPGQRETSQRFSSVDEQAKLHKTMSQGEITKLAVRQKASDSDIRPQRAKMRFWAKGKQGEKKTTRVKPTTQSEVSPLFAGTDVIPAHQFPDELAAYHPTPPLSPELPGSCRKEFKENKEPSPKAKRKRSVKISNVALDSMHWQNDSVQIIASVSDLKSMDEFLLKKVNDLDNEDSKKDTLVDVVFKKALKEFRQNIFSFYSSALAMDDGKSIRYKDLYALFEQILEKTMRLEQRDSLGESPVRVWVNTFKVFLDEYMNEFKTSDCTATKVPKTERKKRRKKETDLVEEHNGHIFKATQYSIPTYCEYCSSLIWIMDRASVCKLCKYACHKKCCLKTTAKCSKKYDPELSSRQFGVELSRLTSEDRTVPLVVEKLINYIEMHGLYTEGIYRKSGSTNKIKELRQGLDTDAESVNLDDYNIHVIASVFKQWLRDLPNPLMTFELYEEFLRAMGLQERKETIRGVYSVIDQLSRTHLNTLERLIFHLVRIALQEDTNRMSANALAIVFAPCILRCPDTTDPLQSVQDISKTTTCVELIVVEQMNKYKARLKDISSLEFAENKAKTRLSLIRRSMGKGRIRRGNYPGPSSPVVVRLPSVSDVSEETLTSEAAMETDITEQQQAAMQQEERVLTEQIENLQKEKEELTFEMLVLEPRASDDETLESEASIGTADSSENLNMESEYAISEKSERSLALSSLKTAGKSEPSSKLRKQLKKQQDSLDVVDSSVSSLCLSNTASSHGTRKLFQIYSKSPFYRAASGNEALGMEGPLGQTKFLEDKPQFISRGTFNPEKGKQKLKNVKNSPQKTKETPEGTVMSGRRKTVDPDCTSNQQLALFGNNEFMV
Chain of UniProt P03928 (P03928 whole entry, looked up): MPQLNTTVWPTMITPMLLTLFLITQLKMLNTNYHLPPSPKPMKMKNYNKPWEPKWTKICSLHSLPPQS
Chain of UniProt Q4G0N4 (Q4G0N4 whole entry, looked up): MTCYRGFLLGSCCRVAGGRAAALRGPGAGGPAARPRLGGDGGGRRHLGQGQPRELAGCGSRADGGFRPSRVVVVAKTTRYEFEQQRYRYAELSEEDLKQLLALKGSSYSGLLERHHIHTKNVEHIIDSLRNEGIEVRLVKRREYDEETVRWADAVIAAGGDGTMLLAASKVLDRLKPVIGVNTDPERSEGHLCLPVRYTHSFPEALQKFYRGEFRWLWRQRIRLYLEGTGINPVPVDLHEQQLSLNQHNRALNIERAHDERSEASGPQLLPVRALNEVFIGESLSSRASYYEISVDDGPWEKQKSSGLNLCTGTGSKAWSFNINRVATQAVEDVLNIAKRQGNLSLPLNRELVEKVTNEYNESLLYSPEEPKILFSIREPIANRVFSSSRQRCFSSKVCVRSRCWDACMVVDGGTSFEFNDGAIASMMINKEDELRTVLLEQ
Chain of UniProt P24468 (P24468 whole entry, looked up): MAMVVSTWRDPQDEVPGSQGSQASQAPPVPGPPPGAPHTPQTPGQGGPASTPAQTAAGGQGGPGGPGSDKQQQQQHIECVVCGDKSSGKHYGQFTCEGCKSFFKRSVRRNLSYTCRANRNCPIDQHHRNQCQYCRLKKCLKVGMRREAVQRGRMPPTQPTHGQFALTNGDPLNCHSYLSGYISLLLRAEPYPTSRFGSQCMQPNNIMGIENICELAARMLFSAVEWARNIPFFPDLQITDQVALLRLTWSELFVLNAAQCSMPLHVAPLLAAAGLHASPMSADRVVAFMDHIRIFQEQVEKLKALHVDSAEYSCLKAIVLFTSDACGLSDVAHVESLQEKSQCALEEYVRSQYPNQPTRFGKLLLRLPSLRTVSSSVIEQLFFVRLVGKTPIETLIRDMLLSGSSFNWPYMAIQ
Chain of UniProt O60829 (O60829 whole entry, looked up): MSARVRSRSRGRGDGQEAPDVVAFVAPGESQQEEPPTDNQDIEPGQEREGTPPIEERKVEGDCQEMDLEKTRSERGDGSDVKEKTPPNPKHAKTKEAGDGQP

| Target | log2 fold change (alvocidib) | log2 fold change (Tubastatin A) | log2 fold change [1] | log2 fold change (defactinib) | log2 fold change (encorafenib) | log2 fold change [2] | log2 fold change [3] | log2 fold change [4] | log2 fold change (alisertib) | log2 fold change (gefitinib) |
| --- | --- | --- | --- | --- | --- | --- | --- | --- | --- | --- |
| NSUN7 (UniProt Q8NE18) | -0.191 | 0.176 | -0.001 | -0.035 | 0.21 | -0.026 | -0.006 | – | – | – |
| MYO9A isoform 4 (UniProt B2RTY4) | 0.034 | -0.077 | -0.013 | -0.026 | – | – | 0.04 | 0.015 | -0.035 | 0.009 |
| NR2C2 isoform 2 (UniProt P49116) | 0.075 | -0.045 | -0.03 | 0.058 | -0.002 | -0.022 | -0.002 | 0.1 | – | – |
| NADK2 (UniProt Q4G0N4) | -0.025 | 0.106 | -0.036 | 0 | -0.052 | 0.3 (active) | -0.004 | 0.04 | -0.022 | -0.009 |
| PANK2 (UniProt Q9BZ23) | 0.057 | 0.108 | – | 0.023 | -0.01 | 0.014 | -0.046 | 0 | 0.35 (active) | -0.233 |
| ORC3 (UniProt Q9UBD5) | 0.16 | – | – | – | – | – | 0 | – | -0.035 | 0.105 |
| NUP93 (UniProt Q8N1F7) | -0.006 | -0.085 | -0.013 | 0.023 | 0.029 | 0.027 | -0.007 | -0.097 | 0.01 | 0.014 |
| NCAPH (UniProt Q15003) | 0.007 | -0.089 | 0.008 | 0.015 | 0.013 | 0.063 | 0.018 | 0.023 | 0.015 | 0.006 |
| OSBPL1A (UniProt Q9BXW6) | -0.035 | – | 0.091 | – | – | – | 0.048 | 0.099 | -0.071 | 0.135 |
| NOCT (UniProt Q9UK39) | – | 0.012 | 0.159 | – | 0.046 | -0.01 | -0.144 | 0.042 | 0.009 | -0.088 |
| ORC1 (UniProt Q13415) | – | – | – | – | 0.018 | -0.188 | – | – | – | – |
| PARD3B (UniProt Q8TEW8) | -0.125 | – | 0.005 | – | – | – | – | 0.093 | – | – |
| MYH6 (UniProt P13533) | – | 0.142 | -0.06 | – | -0.048 | 0.082 | 0.206 | – | – | – |
| MTA3 (UniProt Q9BTC8) | -0.016 | -0.013 | 0.019 | 0.044 | 0.041 | 0.091 | 0.025 | -0.043 | 0.077 | -0.059 |
| MTHFD1 (UniProt V9GZ32) | – | – | – | – | – | – | 0 | – | 0.108 | -0.073 |
| PAPOLG (UniProt Q9BWT3) | -0.008 | 0.16 | 0.003 | -0.025 | 0.063 | 0.098 | – | 0.085 | -0.035 | 0.062 |
| OGFR (UniProt Q9NZT2) | 0.022 | -0.089 | 0.002 | -0.015 | 0.02 | 0.089 | -0.003 | -0.03 | -0.003 | -0.004 |

| Target | log2 fold change (alvocidib) | log2 fold change (Tubastatin A) | log2 fold change [1] | log2 fold change (defactinib) | log2 fold change (encorafenib) | log2 fold change [2] | log2 fold change [3] | log2 fold change [4] | log2 fold change (alisertib) | log2 fold change (gefitinib) |
| --- | --- | --- | --- | --- | --- | --- | --- | --- | --- | --- |
| NDUFAF5 (UniProt Q5TEU4) | -0.004 | 0.12 | -0.068 | -0.047 | 0.18 | -0.065 | -0.033 | 0.175 | – | – |
| NUDT5 (UniProt C9JYY9) | – | – | 0.026 | – | 0.066 | -0.029 | – | – | -0.092 | -0.075 |
| MYO10 (UniProt Q9HD67) | 0.048 | 0.211 | -0.012 | -0.106 | – | – | – | – | 0.021 | 0.087 |
| NTMT1 (UniProt S4R338) | – | – | – | – | – | – | 0.045 | – | – | – |
| MUC5AC (UniProt P98088) | – | -0.03 | – | – | – | – | – | – | -0.233 | 0.013 |
| NAA16 (UniProt Q6N069) | – | -0.097 | – | 0.086 | 0.062 | 0.169 | -0.03 | -0.05 | 0.11 | 0.142 |
| NPLOC4 (UniProt I3L3I1) | – | – | – | – | 0.014 | -0.143 | – | 0.799 | – | – |
| NUB1 (UniProt H7C5N1) | – | 0.209 | – | – | – | – | – | – | – | – |
| P2RY1 (UniProt P47900) | -0.025 | 0.06 | -0.077 | – | 0.054 | 0.057 | -0.068 | -0.013 | – | – |
| NUDT6 (UniProt P53370) | – | 0.042 | 0.154 | -0.002 | -0.021 | -0.015 | – | -0.024 | – | – |
| NUMB isoform 2 (UniProt P49757) | – | -0.112 | – | – | – | – | – | 0.158 | 0.092 | -0.277 |
| NR2F2 (UniProt P24468) | -0.053 | -0.154 | 0.056 | – | – | – | 0.012 | -0.047 | 0.072 | -0.077 |
| MT-ATP8 (UniProt P03928) | 0.044 | 0.072 | 0.08 | 0.017 | -0.071 | -0.139 | -0.078 | – | -0.017 | -0.081 |
| MRPS12 (UniProt O15235) | -0.015 | 0.026 | -0.021 | 0.015 | 0.011 | -0.168 | -0.053 | 0.067 | -0.027 | -0.032 |
| PAGE4 (UniProt O60829) | 0.086 | 0.027 | -0.072 | – | -0.005 | -0.086 | 0.057 | -0.038 | – | – |
| MYLK (UniProt Q15746) | 0.097 | – | – | 0.128 | 0.154 | -0.008 | -0.109 | – | -0.001 | 0.071 |
| NRIP1 (UniProt P48552) | -0.145 | 0.001 | -0.096 | – | – | – | 0.04 | 0.291 | -0.21 | -0.011 |
